Outcome and AC50 data for 40 compounds are collected here from PubChem BioAssay (EPA / NIEHS).

Activity calls are given as the source filed them. The calls were made as follows: active = hit-call score of the fitted dose curve at least 0.9, where 1 is the maximum; inactive = score below 0.9.

Transcription factor Sp1 (Homo sapiens), sequence (P08047 whole entry, looked up, the tested form may be a part): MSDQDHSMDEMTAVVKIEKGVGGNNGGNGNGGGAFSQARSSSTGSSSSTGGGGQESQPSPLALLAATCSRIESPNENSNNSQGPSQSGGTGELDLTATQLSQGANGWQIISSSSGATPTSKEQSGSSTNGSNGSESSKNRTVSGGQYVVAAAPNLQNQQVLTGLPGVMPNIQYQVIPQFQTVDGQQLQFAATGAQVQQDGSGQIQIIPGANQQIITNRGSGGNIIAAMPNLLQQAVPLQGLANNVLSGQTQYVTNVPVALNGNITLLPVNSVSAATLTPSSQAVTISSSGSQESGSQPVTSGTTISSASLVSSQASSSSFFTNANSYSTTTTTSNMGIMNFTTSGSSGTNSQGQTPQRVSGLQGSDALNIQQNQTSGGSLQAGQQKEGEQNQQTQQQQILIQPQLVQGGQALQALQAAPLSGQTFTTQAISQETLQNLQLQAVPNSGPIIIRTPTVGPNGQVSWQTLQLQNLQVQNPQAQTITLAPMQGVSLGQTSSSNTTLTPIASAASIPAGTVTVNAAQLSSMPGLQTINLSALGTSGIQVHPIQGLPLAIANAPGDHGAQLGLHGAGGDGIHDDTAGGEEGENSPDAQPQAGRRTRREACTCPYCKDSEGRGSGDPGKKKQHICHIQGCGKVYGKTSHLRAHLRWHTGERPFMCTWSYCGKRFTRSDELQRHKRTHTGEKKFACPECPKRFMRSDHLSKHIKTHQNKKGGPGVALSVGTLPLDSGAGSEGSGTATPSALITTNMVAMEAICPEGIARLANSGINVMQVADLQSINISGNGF

Tested on in the first experiment: not listed separately
The experiment can be described thus: ATG_Sox_CIS: Attagene CIS-FACTORIAL HepG2 Assay for human SRY-box transcription factor (SOX) (AID 2282960). To be noted: HepG2 Attagene cis-factorial SOX reporter, mRNA; actives raise or lower the signal. The procedure, abridged:
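HepG2, cis reporter units, 24 h exposure. Reporter mRNA: RT-PCR → FAM labelling → HpaI → CE fluorescence. Bidirectional fit vs DMSO.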
Take `C=CC(=O)NC(C)(C)CS(=O)(=O)O`: the compound was classed as inactive.
`O=C1CCCC(=O)O1`: the outcome was inactive.
`Cc1c(C)c([N+](=O)[O-])c(C(C)(C)C)c([N+](=O)[O-])c1C`: the outcome was inactive.
As for `CCOc1ccc(N)c([N+](=O)[O-])c1`, the call was inactive.
As to `CCOC(=O)Cc1cccc2ccccc12`, the result was inactive.
The same measure, in the same setting: the same measure for `COC=O`: “inactive”.
As for `C[C@]12C=CC(=O)C=C1CC[C@@H]1[C@@H]2[C@@H](O)C[C@@]2(C)[C@H]1CC[C@]2(O)C(=O)CO`, the outcome was inactive.
In the case of `CCC(C)OC(=O)c1ccc(O)cc1` (configuration not stated), the compound was called inactive.
On to `CC1=CC[C@H]2C[C@@H]1C2(C)C`, for which the compound was classed as inactive.
The same measure, in the same setting: the result for `N#[N+]c1ccc2c(S(=O)(=O)[O-])cccc2c1O` reads “inactive”; that for `Cc1cc(C)c(C)c(O)c1`, “inactive”; that for `CCCCCCC1(C)CCC(=O)O1` (configuration not stated), “inactive”.
Regarding `Cc1cccc(C(=O)O)c1`, the call was inactive.
Turning to `C=CC(C)(CCC=C(C)C)OC(=O)CC(C)C` (configuration not stated), the result was inactive.
For the compound `CC/C=C\CCOC(=O)CCCCC`, the outcome was inactive.
Turning to `O=S1(=O)OC(c2ccc(O)cc2)(c2ccc(O)cc2)c2ccccc21`, the call was inactive.
Turning to `O=C1C(N(CO)C(=O)NCO)N(CO)C(=O)N1CO` (configuration not stated), the result was inactive.
On to `CC(CC=O)c1ccccc1` (configuration not stated), for which the compound was called inactive.
On to `CC(C)CCCC(C)CC=O` (configuration not stated), for which the result was inactive.
With `CCO[Si](CCCN=C=O)(OCC)OCC`, the result was inactive.
For `O=S(=O)(Oc1ccc(Cl)cc1Cl)c1ccccc1`, the call was inactive.
For `ON(Cc1ccccc1)Cc1ccccc1`, the compound was called inactive.
With `CC1=CC[C@H](C(C)C)C=C1`, the result was inactive.
As to `COC(=O)c1c(C)cc(O)c(C)c1O`, the compound was classed as inactive.
As to `CCC(C)(C)C1CCCCC1OC(C)=O` (configuration not stated), the result was inactive.
For `O=CN1CCCCC1`, the result was inactive.
As for `CCN(CC#N)c1cccc(C)c1`, the outcome was inactive.
In the case of `CC(=O)OCc1ccco1`, the compound was classed as inactive.
As to `CC(C)(C)C(=O)CCc1ccc(Cl)cc1`, the outcome was inactive.
For `NC(=O)OCC(COC(N)=O)c1ccccc1`, the compound was classed as inactive.
Consider `COC(=O)/C=C\C(=O)O`, for which the compound was called inactive.
On the same count and under the same terms, the same measure for `C1=Cc2ccccc2C1`: “inactive”; for `CCCCC/C=C\C/C=C\CCCCCCCC(=O)OC`: “inactive”; for `N[C@H]1C(O)O[C@H](CO)[C@H](O)[C@@H]1O` (some centres not stated): “inactive”.

A further experiment concerns the target Transcription factor Sp1 (Homo sapiens) (UniProt P08047). Briefly: ATG_Sp1_CIS: Attagene CIS-FACTORIAL HepG2 Assay for human Specificity Protein 1 (Sp1) (AID 2282961). To be noted: HepG2 Sp1 cis-reporter transcription, actives raise or lower the signal. The method, boiled down:
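Liver-derived HepG2 cells, cis-element reporter library, 24 h treatment; RNA isolated, cDNA amplified with reporter-specific primers, FAM-labeled fragments sized on capillary analyzer. DMSO baseline, bidirectional curve fit.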
Consider `C=CC(=O)NC(C)(C)CS(=O)(=O)O`, for which the compound was called inactive.
With `O=C1CCCC(=O)O1`, the call was inactive.
As for `Cc1c(C)c([N+](=O)[O-])c(C(C)(C)C)c([N+](=O)[O-])c1C`, the compound was classed as inactive.
In the case of `COC=O`, the result was inactive.
The same measure, in the same setting: the same measure for `CCC(C)OC(=O)c1ccc(O)cc1` (configuration not stated): “inactive”.
As for `CC1=CC[C@H]2C[C@@H]1C2(C)C`, the outcome was inactive.
In the case of `N#[N+]c1ccc2c(S(=O)(=O)[O-])cccc2c1O`, the compound was called inactive.
Same read-out and setting: the result for `Cc1cc(C)c(C)c(O)c1` reads “inactive”.
For `CCCCCCC1(C)CCC(=O)O1` (configuration not stated), the call was inactive.
As to `C=CC(C)(CCC=C(C)C)OC(=O)CC(C)C` (configuration not stated), the compound was called inactive.
Consider `CC/C=C\CCOC(=O)CCCCC`, for which the compound was classed as inactive.
Turning to `O=S1(=O)OC(c2ccc(O)cc2)(c2ccc(O)cc2)c2ccccc21`, the outcome was inactive.
Regarding `O=C1C(N(CO)C(=O)NCO)N(CO)C(=O)N1CO` (configuration not stated), the outcome was inactive.
For `CC(C)CCCC(C)CC=O` (configuration not stated), the call was inactive.
The same measure, in the same setting: the same measure for `CCN(Cc1cccc(S(=O)(=O)O)c1)c1ccc(C(=C2C=CC(=[N+](CC)Cc3cccc(S(=O)(=O)[O-])c3)C=C2)c2ccccc2)cc1`: “inactive”.
As for `CCO[Si](CCCN=C=O)(OCC)OCC`, the outcome was inactive.
Turning to `O=S(=O)(Oc1ccc(Cl)cc1Cl)c1ccccc1`, the result was inactive.
`Cc1ccc(C(C)(C)C)cc1`: the compound was called inactive.
Same read-out and setting: the same measure for `ON(Cc1ccccc1)Cc1ccccc1`: “inactive”; for `CC1=CC[C@H](C(C)C)C=C1`: “inactive”; for `CC(C)=CCC[C@H](C)CCO`: “inactive”.
For `COC(=O)c1c(C)cc(O)c(C)c1O`, the compound was called inactive.
As to `CCC(C)(C)C1CCCCC1OC(C)=O` (configuration not stated), the outcome was inactive.
The same measure, in the same setting: the same measure for `N#CCc1ccc(Cl)cc1Cl`: “inactive”; for `CCN(CC#N)c1cccc(C)c1`: “inactive”.
Same read-out and setting: the same measure for `CC(=O)OCc1ccco1`: “inactive”.
With `CC(C)(C)C(=O)CCc1ccc(Cl)cc1`, the call was inactive.
Consider `NC(=O)OCC(COC(N)=O)c1ccccc1`, for which the outcome was inactive.
Consider `COC(=O)/C=C\C(=O)O`, for which the outcome was inactive.
On to `C1=Cc2ccccc2C1`, for which the call was inactive.
As for `CCCCC/C=C\C/C=C\CCCCCCCC(=O)OC`, the call was inactive.
On to `O=C1CCC(=O)N1Cl`, for which the outcome was inactive.
`C=C(C)[C@H]1CC=C(C)CC1`: the compound was classed as inactive.
Regarding `N[C@H]1C(O)O[C@H](CO)[C@H](O)[C@@H]1O` (some centres not stated), the outcome was inactive.

Tested on in the next experiment: not listed separately
Briefly: ATG_SREBP_CIS: Attagene CIS-FACTORIAL HepG2 Assay for human Sterol Regulatory Element Binding (SREBP) (AID 2282962). Particulars: HepG2 Attagene cis-factorial SREBP reporter, mRNA; actives raise or lower the signal. The procedure, abridged:
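Twenty-four hours after chemical dosing of transfected HepG2 cultures, reporter RNA was converted to cDNA, amplified, end-labelled with 6-FAM and resolved by capillary electrophoresis. Responses were fitted relative to DMSO.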
Turning to `C=CC(=O)NC(C)(C)CS(=O)(=O)O`, the compound was called inactive.
For the compound `O=C1CCCC(=O)O1`, the outcome was inactive.
As for `Cc1c(C)c([N+](=O)[O-])c(C(C)(C)C)c([N+](=O)[O-])c1C`, the call was inactive.
Consider `CCOc1ccc(N)c([N+](=O)[O-])c1`, for which the outcome was inactive.
For `C[C@]12C=CC(=O)C=C1CC[C@@H]1[C@@H]2[C@@H](O)C[C@@]2(C)[C@H]1CC[C@]2(O)C(=O)CO`, the result was inactive.
As to `CC1=CC[C@H]2C[C@@H]1C2(C)C`, the compound was called inactive.
For `Cc1cc(C)c(C)c(O)c1`, the compound was classed as inactive.
`CCCCCCC1(C)CCC(=O)O1` (configuration not stated): the compound was classed as inactive.
As for `Cc1cccc(C(=O)O)c1`, the compound was classed as inactive.
By AC50 is commonly meant the concentration giving half of the maximal activity seen. On to `C=CC(C)(CCC=C(C)C)OC(=O)CC(C)C` (configuration not stated), for which the AC50 is 118 µM (active).
In the case of `CC/C=C\CCOC(=O)CCCCC`, the outcome was inactive.
The same measure, in the same setting: the same measure for `O=S1(=O)OC(c2ccc(O)cc2)(c2ccc(O)cc2)c2ccccc21`: “inactive”; for `O=C1C(N(CO)C(=O)NCO)N(CO)C(=O)N1CO` (configuration not stated): “inactive”.
For the compound `CC(CC=O)c1ccccc1` (configuration not stated), the call was inactive.
For `CC(C)CCCC(C)CC=O` (configuration not stated), the compound was classed as inactive.
Still for that read-out and setting: the same measure for `CCN(Cc1cccc(S(=O)(=O)O)c1)c1ccc(C(=C2C=CC(=[N+](CC)Cc3cccc(S(=O)(=O)[O-])c3)C=C2)c2ccccc2)cc1`: “inactive”; for `CCO[Si](CCCN=C=O)(OCC)OCC`: “inactive”.
With `O=S(=O)(Oc1ccc(Cl)cc1Cl)c1ccccc1`, the result was inactive.
Consider `Cc1ccc(C(C)(C)C)cc1`, for which the outcome was inactive.
`ON(Cc1ccccc1)Cc1ccccc1`: the compound was classed as inactive.
The same measure, in the same setting: the result for `CC1=CC[C@H](C(C)C)C=C1` reads “inactive”; that for `CC(C)=CCC[C@H](C)CCO`, “inactive”; that for `COC(=O)c1c(C)cc(O)c(C)c1O`, “inactive”.
On the same count and under the same terms, the same measure for `CCC(C)(C)C1CCCCC1OC(C)=O` (configuration not stated): “inactive”; for `O=CN1CCCCC1`: “inactive”.
In the case of `CCN(CC#N)c1cccc(C)c1`, the compound was called inactive.
`CC(=O)OCc1ccco1`: the result was inactive.
Regarding `CC(C)(C)C(=O)CCc1ccc(Cl)cc1`, the outcome was inactive.
Still for that read-out and setting: the same measure for `NC(=O)OCC(COC(N)=O)c1ccccc1`: “inactive”.
For `COC(=O)/C=C\C(=O)O`, the compound was classed as inactive.
For `C1=Cc2ccccc2C1`, the call was inactive.
Take `CCCCC/C=C\C/C=C\CCCCCCCC(=O)OC`: the compound was classed as inactive.
For the compound `O=C1CCC(=O)N1Cl`, the compound was classed as inactive.
For the compound `N[C@H]1C(O)O[C@H](CO)[C@H](O)[C@@H]1O` (some centres not stated), the compound was classed as inactive.
